# Measured values taken from PubChem BioAssay (NCATS).
# Results filed as inconclusive are left out. Entries that show only a call come without a potency. Activity calls are given as the source filed them. Calls follow the shape of the dose curve; as a rule, active = well fitted inhibition curve with a large enough effect; inconclusive = small, poorly fitted or top-dose-only effect; inactive = flat fitted curve, though single readings scatter.
# Molecular target: Nicotinamide N-methyltransferase (Homo sapiens) (UniProt P40261)
# Experiment: Confirmatory Screen for Target Class Profiling of Small Molecule Inhibitors of Methyltransferases (AID 1745852)
# Settings: MTase-Glo luminescence, SAH detection, recombinant enzyme; measured here: NNMT max response; stronger effect = lower value
# Sequence of Nicotinamide N-methyltransferase (Homo sapiens) (P40261 whole entry, looked up): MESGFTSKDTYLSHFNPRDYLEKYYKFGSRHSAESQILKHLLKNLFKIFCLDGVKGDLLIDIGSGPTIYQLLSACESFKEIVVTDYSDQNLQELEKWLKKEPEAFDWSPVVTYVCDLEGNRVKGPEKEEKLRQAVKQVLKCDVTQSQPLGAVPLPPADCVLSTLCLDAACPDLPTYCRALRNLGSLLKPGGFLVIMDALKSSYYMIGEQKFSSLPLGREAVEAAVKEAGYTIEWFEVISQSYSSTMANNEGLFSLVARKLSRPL
row,Structure (SMILES),activity [%]
1,CC1=CC(=O)[C@@]2(C(C)C)C[C@@H]12,-30.7
2,COc1ccc(-c2nc(-c3cc(C(F)(F)F)cc(C(F)(F)F)c3)n(Cc3ccc(C(N)=O)cc3)c2-c2ccc(OC)cc2)cc1,-7.68
3,Cc1cc(C)c(NC(=O)N(Cc2ccc3c(c2)Cc2ccccc2-3)C2CCCCCC2)c(C)c1,-15.8
4,CN(Cc1ccc(C(=O)O)cc1)c1ccc(OCc2c(-c3c(Cl)cccc3Cl)noc2C2CC2)nc1C(F)(F)F,-0.741

# Molecular target: Phenylethanolamine N-methyltransferase (Homo sapiens) (UniProt P11086)
# Experiment: as above
# Settings: MTase-Glo luminescence, SAH detection, recombinant enzyme; measured here: PNMT max response; stronger effect = lower value
# Sequence of Phenylethanolamine N-methyltransferase (Homo sapiens) (P11086 whole entry, looked up): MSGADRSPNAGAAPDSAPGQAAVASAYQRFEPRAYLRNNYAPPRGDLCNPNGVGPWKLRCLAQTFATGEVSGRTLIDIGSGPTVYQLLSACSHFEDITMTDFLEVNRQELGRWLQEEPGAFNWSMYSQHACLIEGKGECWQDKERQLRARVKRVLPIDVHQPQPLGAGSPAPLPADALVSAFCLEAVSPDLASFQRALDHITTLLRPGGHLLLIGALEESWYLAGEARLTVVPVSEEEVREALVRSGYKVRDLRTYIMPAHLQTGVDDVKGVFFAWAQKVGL
row,Structure (SMILES),activity [%]
1,CC1=CC(=O)[C@@]2(C(C)C)C[C@@H]12,-13.4
2,COc1ccc(-c2nc(-c3cc(C(F)(F)F)cc(C(F)(F)F)c3)n(Cc3ccc(C(N)=O)cc3)c2-c2ccc(OC)cc2)cc1,-1.33
3,Cc1cc(C)c(NC(=O)N(Cc2ccc3c(c2)Cc2ccccc2-3)C2CCCCCC2)c(C)c1,-14.1
4,CN(Cc1ccc(C(=O)O)cc1)c1ccc(OCc2c(-c3c(Cl)cccc3Cl)noc2C2CC2)nc1C(F)(F)F,0.284

# Molecular target: Glutathione peroxidase 1 (Homo sapiens) (UniProt P07203)
# Experiment: Primary qHTS Assay for Inhibitors of Recombinant Selenoprotein Glutathione Peroxidase 1 (GPX1) (AID 1845191); also: nearly all actives have a fitted effect of over 65% in size; also: potency is read from the fitted curve at half-maximal effect
# Settings: recombinant GPX1, GR-coupled NADPH fluorescence, 15 min; series mostly up to 48.8 µM
# Summary of the method: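 GR-coupled readout: NADPH consumption tracked by fluorescence, ex 340/em 450 nm, at t=0 and after 15 min at RT. Final mix 10 nM GPX1, 1 mM GSH, 0.5 mM CHP, 0.5 mM NADPH, 100 nM GR, 0.01% BSA, following 30 min enzyme–compound preincubation.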
# Sequence of Glutathione peroxidase 1 (Homo sapiens) (P07203 whole entry, looked up): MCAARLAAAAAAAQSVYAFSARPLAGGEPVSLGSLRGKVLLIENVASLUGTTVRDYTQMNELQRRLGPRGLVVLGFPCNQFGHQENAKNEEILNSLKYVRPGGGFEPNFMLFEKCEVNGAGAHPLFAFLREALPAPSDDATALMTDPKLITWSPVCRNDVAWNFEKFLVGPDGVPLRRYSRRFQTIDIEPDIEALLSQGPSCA
row,Structure (SMILES),Potency
1,CC(=O)N1CCN([C@H]2CCN(C(=O)N(C)[C@H](C)c3cc(C(F)(F)F)cc(C(F)(F)F)c3)[C@@H](c3ccc(F)cc3C)C2)CC1,inactive
2,C=C1C(=O)O[C@@H]2C[C@@H](C)[C@]34C[C@]5(C(=O)O[C@H]6CC(C)=C([C@H](C)CCCO)[C@H](OC(=O)C(C)CC)[C@H]65)[C@@H](C(C)=C3C[C@@H]12)[C@H]4OC(C)=O (stereo partly drawn),inactive
3,COc1ccccc1-c1c[nH]c2ncc(-c3cncc(C(=O)N(C)C)c3)cc12,inactive
4,Fc1ccccc1CNCc1ccc(-c2ccnc3[nH]ccc23)cc1,25.5 µM (active)
5,Clc1ccccc1CNCC1CCC(CNCc2ccccc2Cl)CC1 (stereo not drawn),inactive
6,CNc1nc(-c2ccc3c(N)n[nH]c3c2)cc(N2CC(C(=O)NC3CCCCC3)CCC2C)n1 (stereo not drawn),inactive
7,C[C@@H](CN1CCC(n2c(=O)[nH]c3cc(Cl)ccc32)CC1)NC(=O)c1ccc2ccccc2c1,inactive
8,CC1=CC(=O)[C@@]2(C(C)C)C[C@@H]12,inactive
9,C=C1C(=O)O[C@@H]2/C=C(/C)CC3C=C(C[C@H](OC(=O)/C(C)=C\C)[C@@H]12)C(=O)O3 (stereo partly drawn),inactive
10,COc1ccc2c(c1)CN(C(=O)CCN1CCC(Cc3ccccc3)CC1)CCS2,inactive
11,COc1ccc(-c2nc(-c3cc(C(F)(F)F)cc(C(F)(F)F)c3)n(Cc3ccc(C(N)=O)cc3)c2-c2ccc(OC)cc2)cc1,inactive
12,CC(=O)Nc1ccc(C(=O)Nc2ccccc2N)cc1,inactive
13,CCOC(=O)CCC(=O)O[C@H]1[C@H](O[C@@H]2[C@@H](C)[C@H](O[C@H]3C[C@@](C)(OC)[C@@H](O)[C@H](C)O3)[C@@H](C)C(=O)O[C@H](CC)[C@@](C)(O)[C@H](O)[C@@H](C)C(=O)[C@H](C)CC2(C)O)O[C@H](C)C[C@@H]1N(C)C (stereo partly drawn),inactive
14,C=C(C(=O)O)C1CC2=C(C)C(=O)CC2C(C)CC1O (stereo not drawn),inactive
15,CCC(=O)Nc1cccc(Oc2nc(Nc3ccc(N4CCN(C)CC4)cc3OC)ncc2Cl)c1,inactive
16,Cc1cc(CN)cc(C)c1NC(=O)c1ccc(-c2cc(Cl)ccc2Cl)o1,inactive
17,C=C1C(=O)O[C@@H]2C[C@@]3(C)CCC[C@H](C)C3=C[C@H]12,inactive
18,C=C1C(=O)O[C@@H]2[C@H]1[C@H](O)C[C@]1(C)[C@@H](O)CC=C(C)[C@@H]21,inactive
19,CC(C)c1ccc(NC(=O)C(c2ccccc2)N(C)C(=O)Cc2c[nH]c3ccccc23)cc1 (stereo not drawn),inactive
20,Cc1cc(C)c(NC(=O)N(Cc2ccc3c(c2)Cc2ccccc2-3)C2CCCCCC2)c(C)c1,inactive
21,Cn1nccc1Nc1nccc(-c2ccn([C@H](CO)c3ccc(Cl)c(F)c3)c(=O)c2)n1,inactive
22,C[N+]1(C)[C@@H]2CC[C@H]1CC(OC(=O)C(O)c1ccccc1)C2 (stereo partly drawn),inactive
23,CC1CCN(c2cc(NC(=O)c3ccccc3)ncn2)CC1,inactive
24,CCOc1ccc(-c2nc(-c3cccc4c3CCC4NCCO)no2)cc1OCC (stereo not drawn),inactive
25,CCC(=O)c1cc(-c2ccc(Cl)cc2)n(-c2ccc(S(N)(=O)=O)cc2)c1C,inactive
26,COc1cc2nc(-c3cc(F)ccc3O)nc(N[C@@H]3CNC[C@H]3C(C)(C)O)c2cc1OC,inactive
27,COc1cccc(NC[C@@H](O)Cn2c3ccc(Br)cc3c3cc(Br)ccc32)c1,inactive
28,O=C(/C=C/n1cnc(-c2cc(C(F)(F)F)cc(C(F)(F)F)c2)n1)NNc1cnccn1,inactive
29,COc1cc(-c2cc(-c3cccc(O)c3)cnc2N)cc(OC)c1OC,inactive
30,C[C@H](NC(=O)C(C)(C)Oc1ccc(C(F)(F)F)cn1)[C@@H](Cc1ccc(Cl)cc1)c1cccc(C#N)c1,inactive
